# Source: PubChem (Broad Institute)
# Wnt bcat act: Wnt/beta-catenin pathway activators, primary screen, cell-based, plate reader, single point | Wnt/beta-catenin reporter cell assay, activator | activation, % at 9.35 µM | hit rate 1.2% among 300,000; in the data active = activation above about 30%, passing the limit was not always enough; inconclusive = no clear call, values can overlap the other calls;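 also: 0% = neutral control wells and 100% = positive control wells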
# N-glyco inh: increase of ERlucT glycosylation luciferase signal, primary screen, N-linked glycosylation inhibitor project, D54 ERlucT cells, luminescence, set 2 | reporter increase, % at 12.5 µM | D54 ERlucT glycosylation luciferase reporter, 24 h; percent of 100 nM tunicamycin response | hit rate 0.23% among 360,000 | AID 588692, 2011;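 active = mean luciferase reporter signal, scaled so untreated is 0 and the glycosylation-blocking control 100, at or above a set limit in every replicate; inconclusive = mean reaches the limit but not every replicate does; inactive = mean below the limit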;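 also: luciferase carries N-glycosylation sites so blocking glycosylation raises the light; 0% = median of neutral control wells and 100% = median of 100 nM tunicamycin wells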
# esBAF inh: Bmi1 luciferase reporter increase in mESCs, primary screen, esBAF inhibitor project, mouse ES cells, Bmi1 luciferase knock-in, single point; hit rate 2% among 350,000; AID 602393, 2012; 24 h; 100% = twice the neutral-well signal; reporter increase, % at 12.5 µM; in the data active = activation above about 40%; inconclusive = no clear call, values can overlap the other calls;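 also: 0% = median of the plate's neutral control wells and 100% = double that signal; a rise in the Bmi1 reporter signal indicates esBAF inhibition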
# Vif imaging: HIV Vif self-association inhibitors, primary screen, imaging, HEK293T, single point | HEK293T cells, Vif self-association by quenched fluorescence, 24 h | inhibition, % at 7.49 µM | hit rate 0.35% among 340,000; in the data active = inhibition above about 50%, passing the limit was not always enough; inconclusive = no clear call, values can overlap the other calls; inactive = below about 31%
# PvdQ acylase: P. aeruginosa PvdQ acylase inhibitors, primary screen, biochemical, fluorescence, plate reader and imaging, single point. PvdQ acylase [Pseudomonas aeruginosa LESB58]. inhibition, % at 10 µM. AID 488965, 2010. purified PvdQ acylase. hit rate 0.063% among 340,000; in the data active = inhibition above about 30%, passing the limit was not always enough; inconclusive = no clear call, values can overlap the other calls;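 also: 0% = vehicle neutral wells and 100% = reference inhibitor wells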
# MITF TRPM1 HTS: activators of MITF-driven TRPM1 promoter reporter, primary screen, cell-based, SK-MEL-5, luciferase, single point; SK-MEL-5 TRPM1-promoter luciferase, 24 h; % of positive control, neutral wells = 0; activation, % at 12.5 µM; hit rate 0.75% among 300,000; AID 588334, 2011;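 active = mean activation of at least 80% with every replicate also reaching 80%; inconclusive = mean reaches 80% but some replicate falls short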;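 also: 0% = neutral control wells and 100% = parthenolide positive control wells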
# * = called active by the depositor; ? = inconclusive; nt = no result given. The list is not random: actives were taken first. Their share in the collection is about 2.9%.
SMILES,Wnt bcat act,N-glyco inh,esBAF inh,Vif imaging,PvdQ acylase,MITF TRPM1 HTS
COc1cc(Nc2nc3c(N)cc(C(F)(F)F)cc3nc2-c2ccccc2)cc(OC)c1OC,-6,26*,nt,6,-13,14
COc1ccc(-c2ccc3ccccc3n2)cc1OC,31*,-4,nt,0,-8,100*
C[C@@H]1CCCCO[C@H](CN(C)C(=O)c2ccccc2)[C@@H](C)CN([C@@H](C)CO)C(=O)c2cc(NC(=O)NC3CCCCC3)ccc2O1,nt,nt,-4,nt,nt,nt
Cc1ccccc1S(=O)(=O)NCC[C@H]1CC[C@H](NC(=O)C2CCCCC2)[C@@H](CO)O1,nt,nt,4,nt,nt,nt
Cc1cccc(N2CC(C(=O)NC3CCCCCC3)CC2=O)c1C (stereo not given),368*,-1,17,10,-12,5
CCC(=O)N[C@@H]1CC[C@H](CCNC(=O)Nc2ccc(F)cc2)O[C@H]1CO,nt,nt,-1,nt,nt,nt
NS(=O)(=O)c1ccc(CCNC(=O)CSc2nc3ccsc3c(=O)n2Cc2ccccn2)cc1,36*,0,20,9,nt,nt
C[C@H](CO)N1C[C@H](C)[C@H](CN(C)S(=O)(=O)CC(F)(F)F)OCc2ccccc2-c2ccccc2C1=O,nt,nt,17,nt,nt,nt
COc1ccc(-c2cc(C(F)(F)F)nc(S(=O)(=O)CCCC(=O)Nc3cccnc3Cl)n2)cc1OC,0,-9,nt,115*,-14,-79
CCn1c2ccccc2c2cc(NC(=O)CNCc3ccccc3OC)ccc21,-5,29*,-18,4,-14,-17
CC(C)CC(=O)Nc1sc2c(c1C#N)CC(C)(C)NC2(C)C,nt,-1,-1,56*,-3,nt
CCOc1ccc(NC(=O)c2nnn(CC(=O)Nc3ccccc3OC)c2N)cc1,nt,1,44*,5,-9,16
Nc1cc(Nc2ccc(Br)cc2)nc(N)n1,39*,0,nt,-1,-5,?
CCCC(=O)Nc1nc2ccc3nc(C)sc3c2s1,nt,2,41*,26,-5,36
CCOC(=O)c1cnc2ccc(C)cc2c1Sc1ccccc1,-3,0,54*,3,-3,35
CS(=O)(=O)Nc1ccc2c(c1)[C@@H]1C[C@@H](CC(=O)NCc3ccc(Cl)cc3)O[C@@H](CO)[C@@H]1O2,nt,nt,-1,nt,nt,nt
CCC(CC)C(=O)Nc1cccc(C(=O)Nc2ccc3c(c2)OCO3)c1,16,-2,47*,-3,-10,74
S=C(NCCN1CCOCC1)N/N=C/c1cccs1,1,1,4,-13,-12,-7
COc1ccccc1Nc1ncnc2c1cnn2-c1cccc(C)c1,35*,0,?,-13,-9,nt
CCC(=O)Nc1ccc2c(c1)C(=O)N(C)C[C@H](OC)[C@H](C)CN(CCc1ccccc1)[C@@H](C)CO2,nt,nt,-2,nt,nt,nt
CC(=O)Nc1ccc(C(=O)COC(=O)C2CC2)c(F)c1,38*,-1,40,-11,8,126*
C=CCN(CC(=O)Nc1cccnc1)S(=O)(=O)c1ccc(Cl)cc1,37*,3,4,4,3,-3
C[C@@H]1CN([C@@H](C)CO)C(=O)CCCn2cc(nn2)CO[C@H]1CN(C)Cc1ccc2cccnc2c1,nt,nt,-4,nt,nt,nt
C/C=C/c1cnc2c(c1)C(=O)N([C@@H](C)CO)C[C@H](C)[C@@H](CN(C)C(=O)c1ccc3c(c1)OCO3)O2,nt,nt,0,nt,nt,nt
CCCc1cc(C(=O)Nc2ccccc2SC)no1,-2,0,51*,-6,-6,nt
SMILES,Wnt bcat act,N-glyco inh,esBAF inh,Vif imaging,PvdQ acylase,MITF TRPM1 HTS
COc1ccc(-c2nnc(SCC(=O)N3CCCC3)o2)cc1,9,0,45*,15,-13,36
CS(=O)(=O)Nc1ccc2c(c1)[C@@H]1C[C@@H](CC(=O)NCc3cc(F)ccc3F)O[C@H](CO)[C@@H]1O2,nt,nt,-4,nt,nt,nt
Cc1cccn2c(=O)c3cc(C(=O)NCc4ccco4)c(=N)n(CCc4ccccc4)c3nc12,-2,53*,-9,2,-16,18
C[C@H](CO)N1C[C@H](C)[C@H](CN(C)S(=O)(=O)c2cn(C)cn2)OCCCC[C@H](C)Oc2ccc(NC(=O)Nc3ccc4c(c3)OCO4)cc2C1=O,nt,nt,5,nt,nt,nt
CCOc1ccc2nc(SCC(=O)c3ccc(Cl)s3)sc2c1,nt,0,nt,20,9,3
C[C@@H]1C[C@@H]2OC(=O)[C@]3(C)[C@H]2[C@@H](OC3(C)O)[C@]2(C)C(=O)C=C[C@H]12 (stereo not given in full),11,6,-3,5,4,4
c1ccc2c(c1)C1=NCCN1c1ccccc1-2,11,78*,nt,-7,nt,nt
CCOCCN1CCN(c2c3c(nc4cc(-c5ccc(F)cc5)nn24)CCC3)CC1,nt,-6,18,2,4,23
Cc1cc(SCC(=O)c2ccc(Cl)cc2)nc(=O)[nH]1,40*,-16,-36,?,-11,21
COc1ccc(S(=O)(=O)Nc2ccc3c(c2)C(=O)N([C@@H](C)CO)C[C@@H](C)[C@H](CN(C)Cc2ccccc2)O3)cc1,nt,nt,-4,nt,nt,nt
COCC(=O)Nc1ccc2c(c1)C(=O)N(C)[C@@H]1CC[C@H](CC(=O)O)O[C@@H]1CO2,nt,nt,-1,nt,nt,nt
Cc1ccc(NC(=O)C2C3/C=C\CCCCC32)cc1 (stereo not given),16,0,nt,3,-11,94*
CCOCc1c(C(=O)OCC(=O)Nc2ccccc2C(N)=O)oc2ccccc12,39*,0,-3,-3,-10,-4
CC(=O)c1ccc(NC(=O)CN(c2c(C)cccc2C)S(C)(=O)=O)cc1,4,0,56*,-8,-8,32
O=C(NCC1CC1)[C@H]1[C@H](CO)[C@H]2Cn3c(ccc(-c4ccccc4)c3=O)[C@H]2N1Cc1cocn1,nt,nt,-3,nt,nt,nt
CC(C)(C)S(=O)(=O)N1C[C@@H]2CC/C=C\C/C(c3ccccc3)=C\2[C@H]1CCO,-1,38*,-6,nt,-8,3
Cc1noc(C)c1NC(=O)N(C)C[C@H]1Oc2ccc(NS(=O)(=O)c3c(C)noc3C)cc2CC(=O)N([C@@H](C)CO)C[C@@H]1C,nt,nt,-4,nt,nt,nt
COc1ccc(/C=C/C(=O)Nc2ccccc2C)cc1S(=O)(=O)N1CCOCC1,-1,6,47*,-5,-15,19
CCC(=O)N1C[C@H](C)[C@@H](OC)CN(C)C(=O)c2ccc(NC(=O)C3CCOCC3)cc2OC[C@H]1C,nt,nt,-8,nt,nt,nt
CCc1ccc(-c2cc(N)n(-c3ccccc3)n2)cc1,9,-9,68*,9,6,55
CCN1/C(=C/c2ccc3ccccc3[n+]2CC)C=Cc2ccccc21,nt,85*,-73,-24,2,-101
CNC[C@H]1Oc2ccc(NC(=O)NC(C)C)cc2CC(=O)N([C@H](C)CO)C[C@H]1C,nt,nt,4,nt,nt,nt
